These results are taken from PubChem BioAssay (NCATS).

Results filed as inconclusive are left out. A call without a number means that no potency is given here. Activity calls are given as the source filed them. Calls come from the whole dose curve; as a rule, active = well fitted inhibition curve with a large enough effect; inconclusive = small, poorly fitted or top-dose-only effect; inactive = flat fitted curve, though single readings scatter.

Luciferin 4-monooxygenase (Photinus pyralis), sequence (P08659 whole entry, looked up): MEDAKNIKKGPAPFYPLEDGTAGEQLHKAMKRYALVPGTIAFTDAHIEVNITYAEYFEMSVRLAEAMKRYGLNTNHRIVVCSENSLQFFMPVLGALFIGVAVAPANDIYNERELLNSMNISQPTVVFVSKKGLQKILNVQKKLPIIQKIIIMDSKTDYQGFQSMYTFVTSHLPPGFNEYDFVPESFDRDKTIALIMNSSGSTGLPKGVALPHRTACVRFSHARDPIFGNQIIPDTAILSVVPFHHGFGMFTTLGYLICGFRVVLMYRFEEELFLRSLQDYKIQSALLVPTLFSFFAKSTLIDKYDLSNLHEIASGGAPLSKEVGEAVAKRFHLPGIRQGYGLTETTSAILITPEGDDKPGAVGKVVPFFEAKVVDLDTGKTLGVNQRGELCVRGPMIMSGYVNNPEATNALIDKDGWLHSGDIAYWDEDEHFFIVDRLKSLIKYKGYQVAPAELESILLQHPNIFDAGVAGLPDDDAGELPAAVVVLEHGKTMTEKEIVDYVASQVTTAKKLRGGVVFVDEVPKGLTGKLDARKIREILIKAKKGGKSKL

This assay addresses Luciferin 4-monooxygenase (Photinus pyralis) (UniProt P08659). The experiment in a line: Biochemical firefly luciferase enzyme assay for NPC (AID 624030).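 Note: purified P. pyralis luciferase at 10 nM with luciferin and ATP substrate; nearly all actives have a fitted effect of over 70% in size.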 The note with it: purified P. pyralis luciferase, luminescence, 5 min; series mostly up to 58.6 µM. Put shortly: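 Counter-screen for direct inhibition of the luciferase enzyme by approved-drug library compounds, run at 10 nM enzyme in 50 mM Tris acetate (final). Luminescence was read within 5 min of enzyme-buffer addition and normalized to PTC124 versus DMSO (0%).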
Turning to `CCOP(=S)(OCC)Oc1ccc2c(C)c(Cl)c(=O)oc2c1`, the Potency result was “inactive”.

`CC(C)c1cccc(C(C)C)c1O`: the Potency entry is “inactive”.

Turning to `O=C1c2ccccc2C(=O)c2ccccc21`, the Potency result was “inactive”.

Regarding `CN1C[C@H](C(=O)N[C@]2(C)O[C@@]3(O)[C@@H]4CCCN4C(=O)[C@H](Cc4ccccc4)N3C2=O)C=C2c3cccc4[nH]cc(c34)C[C@H]21`, the Potency result was “inactive”.

As to `O=C1c2ccccc2C(=O)C1C(=O)C(c1ccccc1)c1ccccc1`, the Potency entry is “inactive”.

`C[C@]12CCC(=O)C=C1CC[C@@H]1[C@@H]2CC[C@]2(C)C(=O)CC[C@@H]12`: the Potency entry was “inactive”.

With `Nc1ccccc1C(=O)O`, the Potency entry is “inactive”.

Take `Oc1ccc(Cl)cc1`: the Potency result is “inactive”.

As for `Nc1ccc([As](=O)(O)O)cc1`, the Potency result is “inactive”.

Regarding `O=C(O)CCCc1ccc(N(CCCl)CCCl)cc1`, the Potency entry was “inactive”.
